Inconclusive results are not listed. The source made the active and inactive calls. Unless noted, how the calls were made is not given here.
Key:
[1] = qHTS profiling of the MIPE4 collection as inhibitors of Plasmodium falciparum (3D7) proliferation (AID 743344);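 further: scaled between DMSO vehicle wells and 0.29 µM artemisinin as full inhibition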; settings: P. falciparum 3D7 in erythrocytes, SYBR Green DNA fluorescence, 72 h; at 28.5 µM unless noted
Method in brief: (§1)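 Erythrocytes infected with P. falciparum (0.3% parasitemia, 2.5% hematocrit) incubated with compounds 72 h at 37 C, 5% CO2. Lysis with saponin/Triton buffer containing SYBR Green I, overnight at room temperature in the dark; DNA fluorescence (485/535 nm) normalised to 0.29 uM artemisinin and DMSO.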

[2] = qHTS profiling of the MIPE4 collection as inhibitors of Plasmodium falciparum (DD2) proliferation (AID 743345); settings: P. falciparum Dd2 in erythrocytes, SYBR Green DNA, 72 h; at 28.5 µM unless noted
Method in brief: as §1

[3] = qHTS profiling of the MIPE4 collection as inhibitors of Plasmodium falciparum (DD2) proliferation (Rep 2) (AID 743346); settings: P. falciparum Dd2 in erythrocytes, SYBR Green DNA, 72 h; at 28.5 µM unless noted
Method in brief: as §1

[4] = High-throughput drug toxicity screening in the BPDCN cell line Gen2.2 (AID 1224824); settings: Gen2.2 BPDCN cells; at 45.8 µM (top of the series) unless noted
Method in brief: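 Readout is ATP luminescence from Gen2.2 cells after two days of drug exposure in serum-containing medium at 37 °C. Values express percent activity, with vehicle defining full signal and 9.2 uM bortezomib defining zero.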

[5] = High-throughput drug toxicity screening in the BPDCN cell line Cal-1 (AID 1224825); settings: Cal-1 BPDCN cell viability, qHTS; at 45.8 µM (top of the series) unless noted
Method in brief: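 500 Cal-1 cells/well, RPMI + glutamine + 10% FBS (phenol red-free); cpd added by pin tool; 48 h, 37C, 5% CO2; CTG 15 min RT, lumi read. Normalised: DMSO 100%, bortezomib 9.2 uM 0%.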

[6] = qHTS assay for measurement of the activity of small molecule inhibitors on Zika virus induced Caspase-3 activity in human iPSC derived neural progenitor cells (hNPCs) (AID 1224857; active means well fitted curve in the direction sought with a large enough effect; an effect the other way counts as inactive or inconclusive; further: % of control where 0% means no effect; nearly all actives have a fitted effect of over 65% in size)
Method in brief: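 hNPCs seeded 350 cells/well, cultured 16–20 h; compounds added 1 h before ZIKV (2 FFU/cell), 37 C 6 h. Caspase-Glo 3/7 luminescence after 30 min RT; % inhibition from induction scaled to uninfected (0%) and infected (100%) wells.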

[7] = qHTS Screen of the MIPE 4.0 Collection Against Ewings Sarcoma (RDES) (AID 1259252; active means well fitted curve in the direction sought with a large enough effect; an effect the other way counts as inactive or inconclusive; further: nearly all actives have a fitted effect of over 35% in size; further: potency means the concentration at half of the fitted maximal effect)
Method in brief: (§2)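 After a 4 h attachment period in RPMI/5% FBS, cells were pin-dosed with test compounds; DMSO served as negative and 9.2 uM bortezomib (final) as positive control. Luminescent CellTiter-Glo signal at 48 h defined viability.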

[8] = qHTS Screen of the MIPE 4.0 Collection Against Ewings Sarcoma (TC71) (AID 1259253; active means well fitted curve in the direction sought with a large enough effect; an effect the other way counts as inactive or inconclusive; further: nearly all actives have a fitted effect of over 40% in size; further: potency means the concentration at half of the fitted maximal effect)
Method in brief: as §2

[9] = qHTS Screen of the MIPE 4.0 Collection Against Ewings Sarcoma (EW8) (AID 1259255; active means well fitted curve in the direction sought with a large enough effect; an effect the other way counts as inactive or inconclusive; further: nearly all actives have a fitted effect of over 35% in size; further: potency means the concentration at half of the fitted maximal effect;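 on viability: 100% = DMSO-treated cells and 0% = medium-only wells without cells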)
Method in brief: as §2

[10] = qHTS profiling of the MIPE4 collection as inhibitors of Plasmodium falciparum (HB3) proliferation (AID 743347);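 further: plate controls were DMSO vehicle wells for no effect and artemisinin wells for full effect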; settings: P. falciparum HB3 in erythrocytes, SYBR Green DNA, 72 h; at 28.5 µM unless noted
Method in brief: as §1

[11] = qHTS Screen of the MIPE 4.0 Collection Against Ewings Sarcoma (TC32) (AID 1259256; active means well fitted curve in the direction sought with a large enough effect; an effect the other way counts as inactive or inconclusive; further: nearly all actives have a fitted effect of over 45% in size; further: potency means the concentration at half of the fitted maximal effect)
Method in brief: as §2

[12] = Identifying Small Molecule Inhibitors of Pancreatic Cancer Stem Cells (SN12C, Spheroid) (AID 1259360; active means well fitted curve in the direction sought with a large enough effect; an effect the other way counts as inactive or inconclusive;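 further: 100% = DMSO-treated cells and 0% = wells without cells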); settings: Potency: SN12C spheroid viability
Method in brief: (§3)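 Monolayer and spheroid cultures are compared. Spheroids form over 14 days in stem cell medium on hydrogel-coated low-attachment plates, then are exposed to compound for 48 h before CellTiter-Glo luminescence.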

[13] = Identifying Small Molecule Inhibitors of Pancreatic Cancer Stem Cells (A278, Adherent) (AID 1259361; active means well fitted curve in the direction sought with a large enough effect; an effect the other way counts as inactive or inconclusive;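 further: viability read after 48 h compound exposure; nearly all actives have a fitted effect of over 35% in size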)
Method in brief: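 Adherent (2D) versus sphere (3D) formats; spheres generated 14 d in SCM beforehand. Compound transferred by pin tool after 4 h, 48 h incubation, CellTiter-Glo endpoint.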

[14] = qHTS profiling for inhibitors of Plasmodium falciparum (HB3) proliferation (AID 743324; active means well fitted curve in the direction sought with a large enough effect; an effect the other way counts as inactive or inconclusive;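 further: 100% = DMSO vehicle wells and 0% = artemisinin-treated control wells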); settings: Plasmodium falciparum HB3 blood-stage proliferation; at 28.7 µM (top of the series) unless noted
Method in brief: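 P. falciparum HB3 grown in erythrocytes (0.3% parasitemia, 2.5% hematocrit final) with compound for 72 h at 37 C, 5% CO2. Parasite DNA detected by SYBR Green after saponin/triton lysis overnight; normalized to 0.29 uM artemisinin and DMSO.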

[15] = Identifying Small Molecule Inhibitors of Pancreatic Cancer Stem Cells (A2780, Spheroid) (AID 1259357; active means well fitted curve in the direction sought with a large enough effect; an effect the other way counts as inactive or inconclusive;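 further: potency means the concentration at half of the fitted maximal effect; compound exposure lasted 48 h before the ATP luminescence read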); settings: Potency: A2780 spheroid viability
Method in brief: as §3

[16] = qHTS assay for measurement of the activity of small molecule inhibitors on Zika virus induced Caspase-3 activity in human astrocytoma cells (AID 1224859; active means well fitted curve in the direction sought with a large enough effect; an effect the other way counts as inactive or inconclusive;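 further: plate controls were ZIKV-infected untreated cells for no effect and uninfected cells for full effect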)
Method in brief: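 Luminescence read-out (Caspase-Glo 3/7, 30 min RT) of caspase activity in SNB-19 cells infected 6 h with ZIKV, 2 FFU/cell, after 1 h compound pretreatment; % inhibition from induction normalised to uninfected (0%) and infected (100%) wells.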

| Structure (SMILES) | parasite growth, % of DMSO control [1] | parasite growth remaining, % of DMSO control (lower = more inhibition) [2] | parasite growth, % of control (lower = inhibition) [3] | cell viability, % of control (lower = more cytotoxic) [4] | viability (% of control) [5] | Potency [6] | Potency [7] | Potency [8] | Potency [9] | growth, % of control [10] | Potency [11] | Potency [12] | IC50 (viability decrease) [13] | remaining proliferation (% of control), lower = more inhibition [14] | Potency [15] | Potency [16] |
| --- | --- | --- | --- | --- | --- | --- | --- | --- | --- | --- | --- | --- | --- | --- | --- | --- |
| OC[C@H]1O[C@@H](O[C@H]2[C@@H](O)[C@@](O)(CO)O[C@@H]2CO)[C@H](O)[C@@H](O)[C@@H]1O | 87.6% | 72.5% | 79.8% | 137% | 96.1% | inactive | inactive | inactive | inactive |  |  |  |  |  |  |  |
| CNC(=O)c1ccc2c(C(=Nc3cccc(CN(C)C)c3)c3ccccc3)c(O)[nH]c2c1 | 19.9% | 18.6% | 15.2% | 4.19% | 19.6% | inactive | 16.6 µM (active) |  |  | 19% |  |  |  |  |  |  |
| CC(C)N(CCCNC(=O)Nc1ccc(C(C)(C)C)cc1)C[C@H]1O[C@@H](n2cc(Br)c3c(N)ncnc32)[C@H](O)[C@H]1O | 5.02% | 7.13% | 9.5% | 116% | 61.2% | inactive | 23.5 µM (active) | 18.7 µM (active) |  | 7.54% | 20.9 µM (active) |  |  |  |  |  |
| CC(C)n1c(C=C[C@H](O)C[C@H](O)CC(=O)O)c(-c2ccc(F)cc2)c2ccccc21 |  |  |  | 9.81% | 66.9% | inactive |  | 3.32 µM (active) | 9.35 µM (active) |  |  | inactive | 1.05 µM (active) |  |  |  |
| CC1(C)[C@H]2CC[C@]3(C)[C@@H](C(=O)C=C4[C@@H]5C[C@@](C)(C(=O)O)CC[C@]5(C)CC[C@]43C)[C@@]2(C)CC[C@@H]1O | 93.2% | 98.1% | 84.9% | 139% | 111% | inactive | inactive | inactive |  | 87.6% |  |  |  |  |  |  |
| COc1cc(Nc2nc3ccccc3nc2NS(=O)(=O)c2ccc(NC(=O)c3ccc(C)c(OC)c3)cc2)cc(OC)c1 | 42% | 40.5% |  | 32.5% | 78.5% | inactive | 18.7 µM (active) | 20.9 µM (active) |  | 17.6% |  |  |  |  |  |  |
| Nc1ccc(-c2ccc3ncc4ccc(=O)n(-c5cccc(C(F)(F)F)c5)c4c3c2)cn1 | 4.25% | 5.9% | 9.23% | 6.66% | 3.86% | inactive | 0.0148 µM (active) | 0.0083 µM (active) | 0.0066 µM (active) |  |  |  |  | -1.3% | 0.743 µM (active) |  |
| CCOc1ccccc1N=Nc1c(C)[nH]n(-c2nc(-c3ccccc3)cs2)c1=O | 92.5% | 102% | 82.1% | 97.4% | 63.6% | inactive | 16.6 µM (active) | 20.9 µM (active) |  | 87.1% | 11.8 µM (active) |  |  |  |  |  |
| Cc1cc(OCCCS(C)(=O)=O)cc(C)c1-c1cccc(COc2ccc3c(c2)OC[C@H]3CC(=O)O)c1 | 52.2% | 34.3% | 61.9% | 168% | 91.1% | inactive | inactive |  |  | 90.9% | inactive |  |  |  |  |  |
| CCNC(=O)[C@H]1O[C@@H](n2cnc3c(N)nc(NCCc4ccc(CCC(=O)O)cc4)nc32)[C@H](O)[C@H]1O | 93.9% | 110% | 116% | 96.2% | 129% | inactive | inactive | inactive |  |  |  |  |  |  |  |  |
| COc1cc(Cl)cn2c(-c3cccc(NC4CNC4)n3)cnc12 | 39.6% | 27.3% | 33.2% | 91.4% | 5.98% | inactive | 26.4 µM (active) | 23.5 µM (active) | inactive | 42.7% |  |  |  |  |  |  |
| COc1nccc(-c2c(-c3ccc(F)cc3)ncn2C2CCC(O)CC2)n1 (stereo unspecified) | 42.3% | 80% | 52.5% | 192% | 43.4% | inactive |  | 14.8 µM (active) |  | 28.5% |  |  |  |  |  | inactive |
| CN1[C@H]2CC[C@H]1CC(OC(=O)c1c[nH]c3ccccc13)C2 (stereo partly specified) | 53% | 26.8% | 19.2% | 99% | 111% | inactive |  | 18.7 µM (active) |  | 22% | 3.32 µM (active) |  |  |  |  | inactive |
| CC=C(C(=CC)c1ccc(O)cc1)c1ccc(O)cc1 | 61.7% | 94.2% | 67.7% | 43.4% | 26.7% | inactive | 20.9 µM (active) |  |  | 70.1% |  |  |  |  |  |  |
